High-throughput results: PubChem, NMMLSC
MEP2 TOR yeast: alters MEP2-GFP fluorescence in TOR pathway yeast screen | S. cerevisiae MEP2-GFP strain, flow cytometry GFP, 3 h; 100% = DMSO control level | GFP response vs DMSO, % at 10 µM | actives 0.51% (n = 330,000);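 active means GFP response versus DMSO above a set limit, roughly screen mean plus 3 SD, cut at about 180% in these data; inconclusive means fewer than 70 cells counted for a yeast strain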;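 further: median GFP fluorescence of the barcode-gated MEP2-GFP cells per well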
AGP1-GFP MLPCN: modulators of TOR pathway AGP1-GFP in S. cerevisiae. GFP response vs DMSO, % at 10 µM. actives 0.02% (n = 320,000). S. cerevisiae AGP1-GFP multiplex flow cytometry, 3 h; GFP as percent of DMSO wells;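 active means GFP response relative to DMSO above a set limit, near screen average plus 3 SD, cut at about 150% in these data; inconclusive means fewer than 70 cells counted for the yeast strain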;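 further: median GFP channel fluorescence of the gated AGP1 strain per well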
CIT2-GFP yeast: yeast TOR pathway CIT2-GFP modulation; S. cerevisiae CIT2-GFP strain, flow cytometry, 3 h; 100 means same as DMSO wells; GFP response vs DMSO, % at 10 µM; actives 0.065% (n = 320,000);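 active means GFP response relative to DMSO above a set limit, near the screen mean plus 3 SD, cut at about 150% in these data; inconclusive means Fewer than 70 cells measured for a yeast strain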;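 further: ratio of well median GFP fluorescence to mean of DMSO wells on the plate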
LAP4-GFP MLPCN: yeast TOR pathway LAP4-GFP modulation. S. cerevisiae LAP4-GFP multiplex, flow cytometry GFP, 3 h; median GFP as percent of DMSO wells. GFP response vs DMSO, % at 10 µM. actives 0.34% (n = 320,000);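 active means GFP response vs DMSO above a set limit, about the screen mean plus 3 SD, cut at about 150% in these data; inconclusive means under 70 cell events counted for the yeast strain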
RPL19A TOR yeast: yeast TOR pathway RPL19A-GFP modulation | percent response vs DMSO, % at 10 µM | S. cerevisiae RPL19A-GFP strain, flow cytometry, 3 h; stronger effect = lower value | actives 0.3% (n = 330,000);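 active means percent response vs DMSO below 50%; inconclusive means fewer than 70 events counted for the yeast strain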;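 further: median channel GFP fluorescence of the barcoded RPL19A-GFP strain; ratio of sample median GFP to plate DMSO average so 100% = DMSO; lower means less RPL19A-GFP as with rapamycin TOR inhibition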
Active calls of the source: *; [ ] = remark or other dose. Sampled rows, rich in hits. Any-hit rate of the full collection: about 0.93%.

What do the screens show for `O=C(Nc1ccccc1)Nc1cccc(C(F)(F)F)c1`?
MEP2 TOR yeast: 100; AGP1-GFP MLPCN: 95; CIT2-GFP yeast: 96; LAP4-GFP MLPCN: 98; RPL19A TOR yeast: 95

Results for COc1ccc(OC)c(C2C(C(=O)Nc3nc4ccccc4s3)=C(C)NC3=C2C(=O)CCC3)c1 (stereo not given) ?
MEP2 TOR yeast: 183*; AGP1-GFP MLPCN: 39; CIT2-GFP yeast: 72; LAP4-GFP MLPCN: 100; RPL19A TOR yeast: 79

Results for CSc1ncccc1C(=O)OCC(=O)NCCc1ccccc1 ?
MEP2 TOR yeast: 97; AGP1-GFP MLPCN: 105; CIT2-GFP yeast: 86; LAP4-GFP MLPCN: 110; RPL19A TOR yeast: 99

How did CCN1c2ccccc2N(C)C1(C)c1ccccc1 (stereo not given) do in these assays?
MEP2 TOR yeast: 103; AGP1-GFP MLPCN: 95; CIT2-GFP yeast: 102; LAP4-GFP MLPCN: 102; RPL19A TOR yeast: 98

What do the screens show for `Clc1ccc2nc(N3CCNCC3)nc(-c3ccccc3)c2c1`?
MEP2 TOR yeast: inconclusive; AGP1-GFP MLPCN: inconclusive; CIT2-GFP yeast: inconclusive; LAP4-GFP MLPCN: inconclusive; RPL19A TOR yeast: 39*[may fluoresce violet]

How did COc1ccnc(N=CNOCc2ccc(Cl)cc2)c1C#N do in these assays?
MEP2 TOR yeast: 226*[may fluoresce violet]; AGP1-GFP MLPCN: 20; CIT2-GFP yeast: inconclusive; LAP4-GFP MLPCN: 89; RPL19A TOR yeast: 45*[may fluoresce violet]

Results for COc1cc(Oc2ccccc2)nc(N)n1 ?
MEP2 TOR yeast: 94; AGP1-GFP MLPCN: 102; CIT2-GFP yeast: 103; LAP4-GFP MLPCN: 97; RPL19A TOR yeast: 99

How did Nc1ccc2oc(=O)c3ccccc3c2c1 do in these assays?
MEP2 TOR yeast: 231*[may fluoresce violet]; AGP1-GFP MLPCN: inconclusive; CIT2-GFP yeast: inconclusive; LAP4-GFP MLPCN: 71; RPL19A TOR yeast: 34*[may fluoresce violet]

How did CCn1cc(C(=O)OC)c(=O)c2cc(S(=O)(=O)N(C)C3CCCCC3)ccc21 do in these assays?
MEP2 TOR yeast: 94; AGP1-GFP MLPCN: 94; CIT2-GFP yeast: 95; LAP4-GFP MLPCN: 111; RPL19A TOR yeast: 96

Results for Nc1nc(N)c(N=Nc2ccc(C(=O)O)cc2)c(N)n1 ?
MEP2 TOR yeast: 106; AGP1-GFP MLPCN: 93; CIT2-GFP yeast: 102; LAP4-GFP MLPCN: 98; RPL19A TOR yeast: 102

What do the screens show for `C#CCOCCOCCOCCNc1nc(N2CCN(C(=O)CCCCCCCCCCNC(=O)[C@H](CCCCN)n3cc(CCO)nn3)CC2)nc(N2CCN(C(=O)CCCCCCCCCCNC(=O)[C@H](CCCCN)n3cc(CCCC(=O)O)nn3)CC2)n1`?
MEP2 TOR yeast: 87; AGP1-GFP MLPCN: 84; CIT2-GFP yeast: 80; LAP4-GFP MLPCN: 134; RPL19A TOR yeast: 90

What do the screens show for `CC(C)(C)C(=O)/C(=C\c1ccc([N+](=O)[O-])cc1)n1cncn1`?
MEP2 TOR yeast: 92; AGP1-GFP MLPCN: 80; CIT2-GFP yeast: 77; LAP4-GFP MLPCN: 190*; RPL19A TOR yeast: 87

Results for O=C(N/N=C/c1ccc(-c2ccc(Br)cc2)o1)c1ccc2c(c1)OCO2 ?
MEP2 TOR yeast: 91; AGP1-GFP MLPCN: 90; CIT2-GFP yeast: 84; LAP4-GFP MLPCN: 162*; RPL19A TOR yeast: 92

Results for O=C(CN1C(=O)NC2(CCCCCCC2)C1=O)NCc1ccc(Cl)cc1 ?
MEP2 TOR yeast: 97; AGP1-GFP MLPCN: 85; CIT2-GFP yeast: 81; LAP4-GFP MLPCN: 82; RPL19A TOR yeast: 99

Results for C=CCN1C(=O)c2ccccc2NC1c1cc(Br)cs1 (stereo not given) ?
MEP2 TOR yeast: 279*[may fluoresce violet]; AGP1-GFP MLPCN: 23; CIT2-GFP yeast: inconclusive; LAP4-GFP MLPCN: 92; RPL19A TOR yeast: 55

Results for Nc1nc(NCc2ccccc2)nc(Nc2ccc(F)cc2)c1[N+](=O)[O-] ?
MEP2 TOR yeast: 106; AGP1-GFP MLPCN: 113; CIT2-GFP yeast: 104; LAP4-GFP MLPCN: 101; RPL19A TOR yeast: 105

Results for COc1cccc2cc(C(=O)N3CCN(C/C=C/c4ccccc4)CC3)c(=O)oc12 ?
MEP2 TOR yeast: 219*; AGP1-GFP MLPCN: 89; CIT2-GFP yeast: 63; LAP4-GFP MLPCN: 106; RPL19A TOR yeast: 81

Results for CCOC(=O)CN1C(=O)CSc2ccc(S(=O)(=O)N3CCOCC3)cc21 ?
MEP2 TOR yeast: 275*[may fluoresce violet]; AGP1-GFP MLPCN: inconclusive; CIT2-GFP yeast: inconclusive; LAP4-GFP MLPCN: 50; RPL19A TOR yeast: 33*[may fluoresce violet]

How did COc1ccc(NC(=O)C2C3C=CC(C3)C2C(=O)NCc2ccco2)c(OC)c1 (stereo not given) do in these assays?
MEP2 TOR yeast: 195*; AGP1-GFP MLPCN: 27; CIT2-GFP yeast: 102; LAP4-GFP MLPCN: 95; RPL19A TOR yeast: 63
